Experimental data: PubChem BioAssay
The source made the active and inactive calls. Unless noted, the rule behind the calls is not given here.

Legend:
[1] = HepG2 liver cancer cell viability effects, profiling panel, resazurin fluorescence, 24 h, PK04 Diversity Set (AID 1172); details: higher = more signal
[2] = basal S. cerevisiae growth modulation, no modifier, primary screen, OD600, strain BY4716, 24 h, basal condition (AID 1173); details: OD600, 24 h, higher = more signal, called active from +8 up or from −8 down
[3] = MM1S myeloma cell viability, profiling panel, resazurin fluorescence, basal, 24 h, PK04 Diversity Set (AID 1174); details: higher = more signal, called active from +8 up or from −8 down;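 note: MM1S multiple myeloma cell line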
[4] = biological target: Dihydroorotate dehydrogenase (quinone), mitochondrial (Plasmodium falciparum (isolate 3D7)) (UniProt Q08210); test: PfDHODH enzyme inhibitors, primary screen, biochemical, C-terminal His tag, absorbance 600 nm (AID 1175); details: DCIP absorbance 600 nm, higher = more signal, called active from +8 up or from −8 down;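 note: recombinant parasite enzyme with a five histidine tag at its C terminus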
Sequence of Dihydroorotate dehydrogenase (quinone), mitochondrial (Plasmodium falciparum (isolate 3D7)) (Q08210 whole entry, looked up): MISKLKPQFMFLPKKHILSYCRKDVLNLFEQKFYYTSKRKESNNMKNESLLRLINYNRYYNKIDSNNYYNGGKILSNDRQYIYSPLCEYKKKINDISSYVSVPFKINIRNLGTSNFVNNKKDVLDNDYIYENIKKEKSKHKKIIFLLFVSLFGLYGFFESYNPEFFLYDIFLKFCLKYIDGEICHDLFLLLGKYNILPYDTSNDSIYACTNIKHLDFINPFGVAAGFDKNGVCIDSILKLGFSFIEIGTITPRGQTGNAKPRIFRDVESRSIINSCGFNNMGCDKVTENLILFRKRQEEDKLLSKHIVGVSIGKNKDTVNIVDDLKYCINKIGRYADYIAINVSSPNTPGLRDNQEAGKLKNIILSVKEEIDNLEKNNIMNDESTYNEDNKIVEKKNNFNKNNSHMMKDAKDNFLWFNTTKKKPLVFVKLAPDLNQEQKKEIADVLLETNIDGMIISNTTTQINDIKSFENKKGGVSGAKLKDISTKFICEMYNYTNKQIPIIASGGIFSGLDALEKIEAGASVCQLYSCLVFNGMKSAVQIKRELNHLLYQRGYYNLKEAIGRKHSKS

[5] = P. aeruginosa biofilm formation inhibitors, primary screen, strain PAO1, LB-PBS medium, absorbance 600 nm (AID 1176); details: P. aeruginosa PAO1 growth/biofilm, A600, 12 h; higher = more signal
[6] = S. cerevisiae RM11-1a growth modifiers, primary screen, strain RM11-1a, OD600, basal, 24 h (AID 1177); details: OD600, 24 h, higher = more signal, called active from +8 up or from −8 down;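 note: cultures grown under basal conditions with no added stressor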
[7] = E. coli acrAB mutant growth effects, primary screen, E. coli filamentation inducers, strain DRC39, OD650, 24 h (AID 1178); details: higher = more signal, called active from +8 up or from −8 down;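 note: growth measured as culture turbidity by optical density at 650 nm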
[8] = E. coli acrAB mutant growth effects, primary screen, E. coli filamentation inducers, strain DRC39, OD650, 48 h (AID 1179);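 note: screen aims at cell division blockers that make cells filament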; details: E. coli DRC39 delta-acrAB growth, higher = more signal, called active from +8 up or from −8 down
[9] = RPMI8226 myeloma cell viability, profiling panel, resazurin fluorescence, basal, 24 h, PK04 Diversity Set (AID 1180); details: higher = more signal;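 note: RPMI8826 multiple myeloma cell line at 5000 cells per well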
[10] = biological target: E3 ubiquitin-protein ligase XIAP (Homo sapiens) (UniProt P98170); test: XIAP binders, primary screen, biophysical, small-molecule microarray, fluorescence 635 nm (AID 1181); details: small-molecule microarray binding, higher = more signal;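 note: score merges 667 nm emission and signal to noise over triplicate slides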
Sequence of E3 ubiquitin-protein ligase XIAP (Homo sapiens) (P98170 whole entry, looked up): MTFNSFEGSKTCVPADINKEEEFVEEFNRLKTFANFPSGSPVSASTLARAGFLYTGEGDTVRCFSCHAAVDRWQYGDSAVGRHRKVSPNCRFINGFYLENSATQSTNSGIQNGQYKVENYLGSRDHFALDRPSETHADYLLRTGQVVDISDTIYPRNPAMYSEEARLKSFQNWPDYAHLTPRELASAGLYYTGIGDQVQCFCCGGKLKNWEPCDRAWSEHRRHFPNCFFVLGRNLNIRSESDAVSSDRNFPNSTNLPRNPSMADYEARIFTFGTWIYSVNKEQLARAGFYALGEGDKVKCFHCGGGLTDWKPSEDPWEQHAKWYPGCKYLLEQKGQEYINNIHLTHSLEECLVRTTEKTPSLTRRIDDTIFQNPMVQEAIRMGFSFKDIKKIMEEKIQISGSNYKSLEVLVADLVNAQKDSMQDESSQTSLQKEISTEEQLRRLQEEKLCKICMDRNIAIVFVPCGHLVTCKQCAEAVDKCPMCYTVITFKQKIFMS

[11] = test system: XIP peptide (Xip251-270) binding; test: small-molecule binders of XIP peptide, primary screen, biochemical, small-molecule microarray, fluorescence 635/667 nm, 0.1 µg/mL protein (AID 1182); details: fluorescent protein binding, 635 nm, higher = more signal, called active from +8 up or from −8 down
XIP peptide (Xip251-270) = test: small-molecule binders of XIP peptide, primary screen, biochemical, small-molecule microarray, fluorescence 635/667 nm, 0.5 µg/mL protein (AID 1183); details: small-molecule microarray binding, fluorescence 635 nm; higher = more signal
[12] = Plasmodium falciparum growth inhibition, primary screen, strain 3D7, DAPI fluorescence, 100 nL (AID 1184);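 note: parasites grown inside human red blood cells in medium with human serum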; details: P. falciparum 3D7 growth, 3 d, higher = more signal
[13] = biological target: Homeobox protein Hox-A13 (Mus musculus) (UniProt Q62424); test: inhibitors of HoxA13-DNA binding, primary screen, biochemical, fluorescence polarization, labeled oligonucleotide (AID 1185); details: 15 min, higher = more signal, called active from +8 up or from −8 down
Sequence of Homeobox protein Hox-A13 (Mus musculus) (Q62424 whole entry, looked up): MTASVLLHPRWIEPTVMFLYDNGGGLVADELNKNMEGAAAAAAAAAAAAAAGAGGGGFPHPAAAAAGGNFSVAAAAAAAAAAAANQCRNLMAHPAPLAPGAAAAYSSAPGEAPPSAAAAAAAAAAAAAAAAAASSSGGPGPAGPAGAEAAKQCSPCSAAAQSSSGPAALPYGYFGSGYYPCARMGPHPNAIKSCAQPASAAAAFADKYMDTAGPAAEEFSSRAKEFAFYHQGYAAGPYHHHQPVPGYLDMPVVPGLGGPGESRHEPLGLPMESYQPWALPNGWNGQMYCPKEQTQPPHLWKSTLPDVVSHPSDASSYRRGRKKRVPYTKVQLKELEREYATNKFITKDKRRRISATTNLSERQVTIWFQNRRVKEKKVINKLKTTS

[14] = inhibitors of hydroxyurea-induced Chk1 phosphorylation, primary screen, imaging, HeLa, phospho-Chk1 antibody, percent positive cells (AID 1186); details: hydroxyurea-induced phospho-Chk1 immunofluorescence imaging, higher = more signal
[15] = inhibitors of hydroxyurea-induced Chk1 phosphorylation, primary screen, imaging, HeLa, phospho-Chk1 nuclear intensity (AID 1187); details: hydroxyurea-induced phospho-Chk1 immunofluorescence imaging, higher = more signal

Compound	z-score [1]	z-score [2]	z-score [3]	composite z-score [4]	z-score [5]	z-score [6]	z-score [7]	z-score [8]	z-score [9]	composite z-score [10]	composite z-score [11]	composite z-score (XIP peptide (Xip251-270))	z-score [12]	z-score [13]	z-score [14]	z-score [15]
C=C(C)[C@@H]1CC=C(C(O)C2C=CC3C(=O)N(C)C(=O)C3N2Nc2ccc([N+](=O)[O-])cc2[N+](=O)[O-])CC1 (some centres undefined)	-0.902	0.522 (inactive)	-1.28 (inactive)	-0.109 (inactive)	0.599 (inactive)	0.442 (inactive)	-0.358 (inactive)	-0.339 (inactive)	-1.1	0.158	-0.0868 (inactive)	0.641	0.481	-4.28 (inactive)	0.385 (inactive)	0.279 (inactive)
COC(=O)[C@]1(Cc2ccccc2)N=C(c2ccc(OCCCO)cc2)O[C@@H]1c1ccccc1CN=[N+]=[N-]	-4.19	-0.813 (inactive)	-8.88 (active)	1.94 (inactive)	1.84 (inactive)	2.72 (inactive)	1.28 (inactive)	-0.88 (inactive)	-7.14	0.0159	0.506 (inactive)	0.753	-2.47	-1.89 (inactive)	-0.623 (inactive)	-0.631 (inactive)
COC(=O)[C@@]1(Cc2ccccc2)[C@H]2c3cc(C(=O)N(C)C)n(Cc4ccc(C(F)(F)F)nc4)c3C[C@H]2CN1C(=O)c1ccccc1	-0.634	2.47 (inactive)	-1.11 (inactive)	-0.125 (inactive)	0.563 (inactive)	1.02 (inactive)	-0.46 (inactive)	0.03 (inactive)	-0.693	-0.242	0.119 (inactive)	0.337	-1.24	-3.46 (inactive)	0.296 (inactive)	0.0603 (inactive)
COC(=O)C(CC#Cc1ccc2c(c1)[C@]1(C(=O)N2)[C@H](C(=O)NC[C@H](O)c2ccccc2)[C@H]2C(=O)O[C@H](c3ccccc3)[C@H](c3ccccc3)N2[C@@H]1c1ccccc1OCCO)C(=O)OC	0.786	1.42 (inactive)	-7.38 (inactive)	-7.26 (inactive)	1.7 (inactive)	1.6 (inactive)	0.0386 (inactive)	-0.477 (inactive)	-6.76	-0.0629	0.0226 (inactive)	0.654	-2.33	-1.39 (inactive)	0.0062 (inactive)	0.0197 (inactive)
CCCCC(=C=CC[C@H](O)c1ccc(CO)o1)CCO	-0.585	-0.976 (inactive)	0.0305 (inactive)	-0.776 (inactive)	0.224 (inactive)	0.648 (inactive)	-0.312 (inactive)	-0.409 (inactive)	-0.34	-0.0663	0.234 (inactive)	0.552	1.13	-4.55 (inactive)	0.818 (inactive)	0.392 (inactive)
Cc1ccc(C(C)CC(O)C2C=CC3C(=O)N(C)C(=O)C3N2Nc2ccccc2)o1 (centres undefined)	-0.243	0.372 (inactive)	-0.855 (inactive)	0.164 (inactive)	0.695 (inactive)	0.051 (inactive)	-1 (inactive)	-0.466 (inactive)	-0.874	0.198	0.476 (inactive)	0.383	0.385	-4.68 (inactive)	0.163 (inactive)	-0.0486 (inactive)
O=C1O[C@H](c2ccccc2)[C@H](c2ccccc2)N2[C@H]1[C@@H](C(=O)N1CCN(c3ncccn3)CC1)[C@]1(C(=O)Nc3ccc(C#CCCO)cc31)[C@H]2c1ccc(O)cc1	0.0071	0.298 (inactive)	0.34 (inactive)	0.438 (inactive)	0.462 (inactive)	0.254 (inactive)	-0.386 (inactive)	-0.395 (inactive)	0.186	-0.088	-0.224 (inactive)	0.726	-0.707	-2.81 (inactive)	-0.114 (inactive)	-0.212 (inactive)
CCCN1C(=O)[C@]2(CCC(=O)OC(C)(C)C)N=C(c3ccc(OCCCO)cc3)O[C@@H]2c2ccccc21	-0.154	-0.836 (inactive)	-2.08 (inactive)	0.023 (inactive)	3.33 (inactive)	0.654 (inactive)	1.08 (inactive)	0.0565 (inactive)	-2.7	0.118	0.55 (inactive)	0.601	-2.33	-3.37 (inactive)	-0.292 (inactive)	-0.312 (inactive)
COC(=O)C[C@H]1O[C@@]2(C[C@@H]1[Si](C)(C)C)C(=O)N(C)c1ccccc12	0.791	-3.71 (inactive)	1.41 (inactive)	-0.655 (inactive)	0.826 (inactive)	-3.42 (inactive)	2.3 (inactive)	0.92 (inactive)	0.904	-0.0966	-0.227 (inactive)	-0.186	0.357	-0.91 (inactive)	-0.597 (inactive)	-0.0422 (inactive)
